# Laboratory results as given in the supplement of paper PMC8728848.
# Shown is part of a subset that was picked to be rich in the strongest signals.
# What was measured:
# Assay in all cases: glycan array binding signal (z-score within array); higher = stronger binding
# Conditions in all cases: glycan notation: IUPAC condensed, linker removed
# Fuc(a1-2)Gal = target: Fuc(a1-2)Gal
# Summary of the method: (§1)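 The binding signal is a Z-score computed within each array and averaged over linkers. Arrays of the same protein sequence at different concentrations or buffers were also averaged together. Data originate from 3228 arrays in the Consortium for Functional Glycomics database, kept only where the protein sequence was available.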
# Fuc(a1-2)Gal(b1-3)GalNAc = target: Fuc(a1-2)Gal(b1-3)GalNAc
# Summary of the method: as §1
# [1] = target: Fuc(a1-2)Gal(b1-3)GlcNAc(b1-2)Man(a1-3)[Fuc(a1-2)Gal(b1-3)GlcNAc(b1-2)Man(a1-6)]Man(b1-4)GlcNAc(b1-4)[Fuc(a1-6)]GlcNAc
# Summary of the method: as §1
# [2] = target: Fuc(a1-2)Gal(b1-4)GlcNAc(b1-3)Gal(b1-4)GlcNAc(b1-3)Gal(b1-4)GlcNAc
# Summary of the method: as §1
# [3] = target: Fuc(a1-2)Gal(b1-4)GlcNAc(b1-3)[Fuc(a1-3)[Gal(b1-4)]GlcNAc(b1-6)]Gal(b1-4)Glc
# Summary of the method: as §1
# [4] = target: Fuc(a1-2)Gal(b1-4)[Fuc(a1-3)]GlcNAc(b1-3)[Neu5Ac(a2-6)Gal(b1-4)GlcNAc(b1-6)]Gal(b1-4)Glc
# Summary of the method: as §1
# [5] = target: Fuc(a1-2)[GalNAc(a1-3)]Gal(b1-4)Glc
# Summary of the method: as §1
# [6] = target: Fuc(a1-3)[Gal(b1-4)]GlcNAc(b1-3)Gal(b1-4)[Fuc(a1-3)]GlcNAc
# Summary of the method: as §1
# [7] = target: Gal(a1-3)Gal(b1-3)GlcNAc(b1-2)Man
# Summary of the method: as §1
# Gal(b1-3)GlcNAc = target: Gal(b1-3)GlcNAc
# Summary of the method: as §1
# [8] = target: Gal(b1-3)GlcNAc(b1-3)Gal(b1-4)GlcNAc
# Summary of the method: as §1
# [9] = target: Gal(b1-3)GlcNAc(b1-3)Gal(b1-4)[Fuc(a1-3)]GlcNAc
# Summary of the method: as §1
# Gal(b1-4)GlcNAc(b1-2)Man = target: Gal(b1-4)GlcNAc(b1-2)Man
# Summary of the method: as §1
# [10] = target: Gal(b1-4)GlcNAc(b1-2)Man(a1-3)[Man(a1-6)]Man(b1-4)GlcNAc(b1-4)GlcNAc
# Summary of the method: as §1
# [11] = target: Gal(b1-4)GlcNAc(b1-2)Man(a1-6)Man(b1-4)GlcNAc(b1-4)GlcNAc
# Summary of the method: as §1
# [12] = target: Gal(b1-4)GlcNAc(b1-3)Gal(b1-3)GalNAc
# Summary of the method: as §1
# [13] = target: Gal(b1-4)GlcNAc(b1-3)Gal(b1-4)GlcNAc(b1-3)Gal(b1-4)GlcNAc(b1-2)Man(a1-3)[Gal(b1-4)GlcNAc(b1-3)Gal(b1-4)GlcNAc(b1-3)Gal(b1-4)GlcNAc(b1-2)Man(a1-6)]Man(b1-4)GlcNAc(b1-4)[Fuc(a1-6)]GlcNAc
# Summary of the method: as §1
# [14] = target: Gal3S(b1-4)[Fuc(a1-3)]GlcNAc
# Summary of the method: as §1
# Gal6S(b1-4)Glc = target: Gal6S(b1-4)Glc
# Summary of the method: as §1
# [15] = target: GlcA3S(b1-3)Gal(b1-4)GlcNAc(b1-3)Gal(b1-4)Glc
# Summary of the method: as §1
# [16] = target: GlcNAc(b1-2)Man(a1-3)[GlcNAc(b1-4)][GlcNAc(b1-2)Man(a1-6)]Man(b1-4)GlcNAc(b1-4)[Fuc(a1-6)]GlcNAc
# Summary of the method: as §1
# [17] = target: GlcNAc(b1-2)[GlcNAc(b1-4)]Man(a1-3)[GlcNAc(b1-4)][GlcNAc(b1-2)[GlcNAc(b1-6)]Man(a1-6)]Man(b1-4)GlcNAc(b1-4)[Fuc(a1-6)]GlcNAc
# Summary of the method: as §1
# [18] = target: GlcNAc(b1-2)[GlcNAc(b1-6)]Man(a1-6)[GlcNAc(b1-2)Man(a1-3)]Man(b1-4)GlcNAc(b1-4)GlcNAc
# Summary of the method: as §1
# GlcNAc(b1-3)Gal(b1-4)Glc = target: GlcNAc(b1-3)Gal(b1-4)Glc
# Summary of the method: as §1
# [19] = target: GlcNAc(b1-3)Gal(b1-4)GlcNAc(b1-3)Gal(b1-4)GlcNAc(b1-2)[GlcNAc(b1-3)Gal(b1-4)GlcNAc(b1-3)Gal(b1-4)GlcNAc(b1-6)]Man(a1-6)[GlcNAc(b1-3)Gal(b1-4)GlcNAc(b1-3)Gal(b1-4)GlcNAc(b1-2)Man(a1-3)]Man(b1-4)GlcNAc(b1-4)[Fuc(a1-6)]GlcNAc
# Summary of the method: as §1
# [20] = target: GlcNAc(b1-3)Gal(b1-4)GlcNAc(b1-6)[Gal(b1-3)]GalNAc
# Summary of the method: as §1
# [21] = target: GlcNAc(b1-3)Gal(b1-4)GlcNAc(b1-6)[GlcNAc(b1-3)]Gal(b1-4)GlcNAc
# Summary of the method: as §1
binder,measurement,setting,value
LlpB (Pseudomonas fluorescens) (protein) MGSSHHHHHHSSGLVPRGSHMASSGFRIILFNSANNGTAILPPRNCLVAGQYLESPSKRYKLILEADGNLRLYDNGVPIWVADSSVPYTYVDNRPNTNLVTCFYMQGSAFLVDRVGSRTWATIGDWIDGAADRAYLQVQDDGNVVVVDGVPRWARFGFTPAALPNRGVFYPDHGTGPLPSFPVWSWTF,glycan array binding signal (z-score),Fuc(a1-2)Gal,-0.044
same,glycan array binding signal (z-score),Fuc(a1-2)Gal(b1-3)GalNAc,-0.631
same,glycan array binding signal (z-score),[1],-0.114
same,glycan array binding signal (z-score),[2],2.58
same,glycan array binding signal (z-score),[3],-0.33
same,glycan array binding signal (z-score),[4],0.032
same,glycan array binding signal (z-score),[5],-0.54
same,glycan array binding signal (z-score),[6],1.4
same,glycan array binding signal (z-score),[7],0.466
same,glycan array binding signal (z-score),Gal(b1-3)GlcNAc,0.344
same,glycan array binding signal (z-score),[8],0.129
same,glycan array binding signal (z-score),[9],0.523
same,glycan array binding signal (z-score),Gal(b1-4)GlcNAc(b1-2)Man,3.72
same,glycan array binding signal (z-score),[10],0.362
same,glycan array binding signal (z-score),[11],-0.158
same,glycan array binding signal (z-score),[12],-0.092
same,glycan array binding signal (z-score),[13],2.11
same,glycan array binding signal (z-score),[14],-1.03
same,glycan array binding signal (z-score),Gal6S(b1-4)Glc,-1.15
same,glycan array binding signal (z-score),[15],-1.73
same,glycan array binding signal (z-score),[16],1.22
same,glycan array binding signal (z-score),[17],-0.095
same,glycan array binding signal (z-score),[18],0.893
same,glycan array binding signal (z-score),GlcNAc(b1-3)Gal(b1-4)Glc,-0.719
same,glycan array binding signal (z-score),[19],0.375
same,glycan array binding signal (z-score),[20],1.38
same,glycan array binding signal (z-score),[21],-0.837
